DT40 TDP1 CPT = qHTS for Inhibitors of human tyrosyl-DNA phosphodiesterase 1 (TDP1): qHTS in cells in presence of CPT; hit rate 12% among 420,000; Potency, µM (titrated, usually from 46.2 µM), hits mostly inhibitors; chicken DT40 Tdp1-/-;hTDP1 cells + 20 nM CPT, ATP luminescence, 48 h; AID 686979, 2013; further: nearly all actives have a fitted effect of over 55% in size
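Chicken DT40 Tdp1-/- cells complemented with human TDP1, 400 cells/well, exposed to compounds plus 20 nM camptothecin for at least 48 h at 37 C; viability read as ATP content by CellTiter-Glo luminescence.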
DRD3 antagonist = qHTS of D3 Dopamine Receptor Antagonist: qHTS | D(3) dopamine receptor (Homo sapiens), P35462 | D3R cells, DiscoveRx beta-arrestin luminescence, antagonist mode; hits give low values | max response, negative = inhibition, % | hit rate 2.5% among 360,000 | AID 652054, 2013; in the data active means max response below about -50%; inconclusive means no clear call, values can overlap the other calls
Target sequence (P35462 whole entry, looked up): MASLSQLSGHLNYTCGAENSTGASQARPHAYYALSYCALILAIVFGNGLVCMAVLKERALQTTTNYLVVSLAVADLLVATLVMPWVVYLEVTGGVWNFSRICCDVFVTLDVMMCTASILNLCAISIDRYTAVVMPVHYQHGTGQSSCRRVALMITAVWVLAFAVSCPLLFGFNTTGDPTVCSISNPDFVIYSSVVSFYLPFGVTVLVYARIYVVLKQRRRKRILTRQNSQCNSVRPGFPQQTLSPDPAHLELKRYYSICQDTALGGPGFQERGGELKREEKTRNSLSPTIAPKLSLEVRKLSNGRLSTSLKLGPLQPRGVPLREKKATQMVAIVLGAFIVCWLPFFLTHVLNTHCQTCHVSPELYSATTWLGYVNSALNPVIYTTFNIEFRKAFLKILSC
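Cells plated overnight at 1500 cells/well, then exposed to library compounds with dopamine controls for 90 minutes at 37 degrees C. DiscoveRx reagent added for 30–60 minutes at room temperature; luminescence read, quantitative HTS format.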
TDP1 cell noCPT = qHTS for Inhibitors of human tyrosyl-DNA phosphodiesterase 1 (TDP1): qHTS in cells in absence of CPT; DT40 Tdp1-/- hTDP1 cells, no CPT, ATP luminescence, 48 h; Potency, µM (titrated, usually from 46.2 µM), most hits filed as inhibitors; hit rate 15% among 420,000; AID 686978, 2013; further: nearly all actives have a fitted effect of over 55% in size
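DT40 Tdp1-/-;hTDP1 cells, no CPT (DMSO vehicle only), 400 cells/well; compounds pin-transferred; ≥48 hr, 37 °C; CellTiter-Glo 30 min RT dark, luminescence read.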
ClpP mod = qHTS Assay for Activators of ClpP. ATP-dependent Clp protease proteolytic subunit (Bacillus subtilis (strain 168)), P80244. purified B. subtilis ClpP, FRET peptide cleavage, 20 min. Potency, µM (highest dose often 57.5 µM). hit rate 1.9% among 340,000. AID 651965, 2013; active means well fitted falling curve with a large enough effect; inconclusive means small, poorly fitted or top-dose-only effect; inactive means no such curve, though single readings can be large or run the other way; further: the source files actives as falling curves though it sought activators and does not explain the sign; nearly all actives have a fitted effect of over 65% in size
Target sequence (P80244 whole entry, looked up): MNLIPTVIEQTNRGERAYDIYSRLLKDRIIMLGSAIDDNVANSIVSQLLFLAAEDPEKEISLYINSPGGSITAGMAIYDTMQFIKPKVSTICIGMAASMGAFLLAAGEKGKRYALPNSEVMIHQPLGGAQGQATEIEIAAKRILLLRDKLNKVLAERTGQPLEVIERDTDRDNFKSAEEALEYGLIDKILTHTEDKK
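Purified B. subtilis ClpP, 10 microg/mL final in Tris/HCl pH8 with KCl, BSA, glycerol and Tween-20, cleaved an Abz/nitrotyrosine-quenched decapeptide. Fluorescence (ex 320, em 430) was read at 0 and 20 min at room temperature. Delta was normalized to 5.8 microM ADEP and DMSO/no-enzyme controls.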
D3 ag = qHTS of D3 Dopamine Receptor Agonist: qHTS; D(3) dopamine receptor (Homo sapiens), P35462; D3R DiscoveRx beta-arrestin cells, luminescence, 90 min; max activation, %; AID 652048, 2013; hit rate 0.58% among 410,000; in the data active means max activation above about 30%
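Cells at 1500/well, incubated overnight, then treated with pinned compounds (dopamine as control) for 90 min at 37 degrees C. DiscoveRx reagent added for 30 - 60 minutes at room temperature; luminescence read.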
IL-1B inflam inh = qHTS for Inhibitors of Inflammasome Signaling: IL-1-beta AlphaLISA Primary Screen; THP-1 LPS/ATP IL-1B secretion, AlphaLISA, 16 h; hits give low values; activity change, % at 57.5 µM; hit rate 4.7% among 360,000; AID 743279, 2014; in the data active means activity change below about -50%; inconclusive means mostly about -30% to -49%
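Secreted IL-1B measured by AlphaLISA bead assay after 16 h compound exposure of THP-1 cells; compounds (final up to 57.5 uM) added 1 h before LPS (250 ng/mL) and ATP (1.25 mM) stimulation; lower signal means less secretion.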
Numbers stand for hits; – = inactive; ? = inconclusive; · = no result given. Only some compounds are listed: those with a hit (about 21% of all), similar ones and a draw of the others. Unless noted, the call rests on the fitted dose curve; in most records, active means well fitted inhibition curve with a large enough effect; inconclusive means small, poorly fitted or top-dose-only effect; inactive means flat fitted curve, though single readings scatter.

SMILES | DT40 TDP1 CPT | DRD3 antagonist | TDP1 cell noCPT | ClpP mod | D3 ag | IL-1B inflam inh
Cc1ccc(-n2cc(CN3CCN(Cc4nccn4C)CC3)c(-c3cccc(C)c3)n2)cc1 | ? | – | ? | · | – | -57
COc1ccccc1Nc1nc(NCCCN(C)C)nc(N)c1[N+](=O)[O-] | – | – | ? | · | – | -63
Cc1cc(C(=O)N2CCN(c3ncccn3)CC2)c(C)o1 | 13µM | – | 23µM | – | – | –
COc1ccc(N2CCN(C(=O)CN(c3cccc(OC)c3)S(=O)(=O)c3ccccc3)CC2)cc1 | 20.6µM | – | 14.6µM | – | – | –
COc1cccc(N(CC(=O)NC2CCCCC2)C(=O)CCC(=O)Nc2nc(C)cs2)c1 | – | – | ? | · | – | –
Cc1cc(C)c(CN2CCN(Cc3ccc(C)o3)C(CCO)C2)c(-n2cccn2)c1 (configuration not stated) | ? | – | 23µM | 25µM | – | –
Cc1nn(CCC(=O)N2CCN(c3ccccc3)CC2)c(C)c1S(=O)(=O)N1CCCC1 | 18µM | · | ? | – | – | ·
CCOC(=O)C1(CCOc2ccccc2)CCN(Cc2cccs2)CC1 | ? | – | ? | · | – | –
CN1CCN(c2ncc3ncc(=O)n(C[C@H]4CCCO4)c3n2)CC1 | – | · | – | · | · | ·
COc1ccccc1-c1cc(NC(=O)COc2ccc(C)c(C)c2)n(-c2ccccc2)n1 | ? | · | ? | ? | – | ·
CC(C)(C)C1=C(C#N)C(c2ccncc2)C(C#N)=C(N)O1 (configuration not stated) | 18µM | – | 29µM | ? | – | –
CCC(=O)Nc1ccccc1Oc1ccccc1 | – | – | ? | – | – | –
Nc1nc(CN2CCCCCC2)nc(Nc2ccccc2)n1 | – | ? | – | – | – | –
Cc1ccc(C2C(C#N)=C(N)OC3=C2C(=O)CC(C)(C)C3)s1 (configuration not stated) | – | – | – | – | – | –
C(=Nc1ccc(Nc2ccccc2)cc1)c1ccc2ccccc2c1 | 13µM | – | 12µM | 14µM | – | -69
N=c1n(CCN2CCCCC2)c2ccccc2n1CC(O)COc1ccccc1 (configuration not stated) | 18µM | – | 15µM | – | – | -56
COc1ccc(C(=O)Nc2cccc(/C(C)=N\NC(=O)c3ccoc3C)c2)cc1OC | ? | – | ? | – | – | -50
CN(Cc1cccc(-n2cccn2)c1)C(=O)CCc1nnc(C2CCCCC2)o1 | – | – | – | – | – | –
CCOc1ccc2c(c1)c1nnc(SCC(=O)N3CCCCC3C)nc1n2C (configuration not stated) | 23µM | – | 23µM | – | – | –
CCCOc1ccc(C(=O)CCNc2ccc(C)c(Cl)c2)cc1 | – | -84 | – | – | – | –
COc1ccc(S(=O)(=O)Nc2ccccc2OC)cc1NC(=O)CC1CC2CCC1C2 (configuration not stated) | ? | – | 16µM | – | – | –
Cc1cc(F)ccc1NC(=O)c1sc2nc(-c3cccs3)ccc2c1N | ? | · | ? | – | – | ·
O=C(NCc1ccc2c(c1)OCO2)C(=O)NCC1OCCCN1S(=O)(=O)c1cc(F)ccc1F (configuration not stated) | – | – | – | – | – | –
COc1cc(OC)c(OC)cc1/C=C1\CC(C)C/C(=C\c2cc(OC)c(OC)cc2OC)C1=O (configuration not stated) | 18.4µM | – | 18.4µM | – | – | -83.6
Cc1ccc(NC(=O)C2(C)CCN2CCc2ccccc2)cc1O (configuration not stated) | – | – | – | – | – | –
SMILES | DT40 TDP1 CPT | DRD3 antagonist | TDP1 cell noCPT | ClpP mod | D3 ag | IL-1B inflam inh
COc1ccccc1N(CC1CO1)S(=O)(=O)c1ccc(C)cc1 (configuration not stated) | ? | – | 21µM | · | – | –
COc1ccc(OC)c(NC(=O)c2nnn(Cc3ccccc3C)c2N)c1 | ? | – | ? | – | – | –
CC1CCN(c2ccc(NC(=O)C3CCCN3S(=O)(=O)c3ccc(F)cc3)cc2)CC1 (configuration not stated) | 18.4µM | – | 4.11µM | – | – | ?
COc1cccc(-c2cnc3c(NC(C)=O)cc(-c4cccc(C(=O)NCCO)c4)cn23)c1 | 16.4µM | – | ? | – | – | –
C[C@H](CO)N1C[C@H](C)[C@@H](CN(C)C(=O)Nc2ccccc2)Oc2ccc(NS(=O)(=O)c3cn(C)cn3)cc2C1=O | – | – | – | – | – | –
COCC(=O)N1CCC2(CCN(Cc3ccc(C#N)cc3)CC2)CC1 | – | · | – | · | · | ·
COc1ccc(NC(=O)CCCSc2nc(-c3ccco3)cc(C(F)(F)F)n2)cc1 | – | · | ? | – | – | ·
CCN(C[C@H]1N[C@@](C)(C(=O)OC)[C@H]2C(=O)N(Cc3ccccc3)C(=O)[C@@H]12)S(=O)(=O)c1ccccc1 | – | – | – | – | – | –
COc1ccccc1NS(=O)(=O)c1cc(C(=O)N2CCN(C/C=C/c3ccccc3)CC2)ccc1C | ? | – | ? | – | – | –
O=C(CSc1ncnc2sc3c(c12)CCC3)NCC1CCCO1 (configuration not stated) | – | – | – | – | – | –
Cc1cc(C)n(-c2nc3ccccc3nc2Nc2cccc(C(=O)NCCc3ccccc3)c2)n1 | – | · | ? | – | – | ·
COc1ccc(CCN(C)C(=O)COc2ccc(C(=O)c3ccccc3)cc2)cc1OC | ? | – | ? | – | – | –
COc1ccccc1CNC(=O)Cc1ccc(C)cc1 | ? | – | ? | – | – | –
Cc1cc(-c2nc3ncccc3o2)ccc1NC(=O)COc1ccc(C(C)(C)C)cc1 | 18µM | · | 16µM | – | – | ·

Screening data as filed in PubChem.
